Screening data as filed in PubChem.
MITF TRPM1 inh: inhibitors of MITF-driven TRPM1 promoter in melanoma cells; SK-MEL-5 TRPM1 promoter luciferase, 24 h; actives 0.83% (n = 330,000); inhibition, % at 12.5 µM; AID 488899;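 active = mean inhibition across replicates of 60% or more, whatever share of single replicates reaches that level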
TROY signal inh: inhibitors of TROY-dependent NF-kB signaling. inhibition, % at 10 µM. actives 0.98% (n = 360,000). Q293 LMP1-TROYcd NF-kB luciferase reporter, 4 h;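 active = compounds whose plate-normalised and pattern-corrected inhibition of the luciferase reporter signal at the single screening dose is 50% or more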
Peg3 prom inh: reduces Peg3 promoter-driven luciferase expression in HeLa; HeLa PEG-Prom luciferase reporter, luminescence, overnight; inhibition, % at 20 µM; actives 1.7% (n = 360,000);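 active = inhibition of at least 50% at 20 µM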
TWEAK-Fn14 inh: blocks TWEAK-Fn14 interaction in a reporter cell assay. TWEAK-stimulated Fn14 reporter cells, luciferase luminescence, 8 h. inhibition, % at 10 µM. actives 2% (n = 360,000). AID 1159606; in the data active = inhibition above about 50%
LMP1 NFkB inh: reduces LMP1-driven NF-kappaB luciferase signal; LMP1-induced NF-kappaB luciferase reporter cells, luminescence; inhibition, % at 12.5 µM; actives 0.69% (n = 350,000); in the data active = inhibition above about 41%;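 note: 0% = neutral control wells and 100% = reference inhibitor control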
Shn3 3UTR inh: reduces Shn3 3'UTR luciferase signal in osteoblasts | actives 0.52% (n = 360,000) | inhibition, % at 12.5 µM | Clone20 osteoblast Shn3 3'UTR firefly luciferase, 24 h | AID 588674;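 active = mean inhibition of at least 75% with every replicate also reaching 75%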;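 note: 0% = median of neutral control wells and 100% = pilot-screen positive control compound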
* hit, by the source's call; ? = inconclusive; / = not tested or not shown. Sampled rows, rich in hits. Any-hit rate of the full collection: about 4.1%.

SMILES	MITF TRPM1 inh	TROY signal inh	Peg3 prom inh	TWEAK-Fn14 inh	LMP1 NFkB inh	Shn3 3UTR inh
COc1cccc(CNC(=O)COC(=O)c2cc([N+](=O)[O-])ccc2N2CCCC2)c1	9.3	-8.7	12.6	-12.3	71.3*	4.2
COc1ccc(N2CCN(C(CNC(=O)C(=O)NCC(OC)OC)c3ccco3)CC2)cc1 (configuration not stated)	4.1	5.6	-3.0	-9.3	-2.6	-8.1
CN(C)c1ccc(N=C/C=C2/N(C)c3ccccc3C2(C)C)cc1	5.2	29.9	-147.0	60.7*	-0.7	-60.2
Nc1cccc2c1C(=O)N(C(=O)/C=C/c1cccc(F)c1)C2=O	35.1	0.2	79.9*	70.3*	28.5	-13.6
CCOC(=O)c1c(-n2cnnn2)sc2c1CCCC2	4.5	-3.5	-4.2	-10.4	-1.3	9.2
COc1ccccc1NC(=O)CNC(=O)c1ccc([N+](=O)[O-])cc1	5.1	-26.0	12.8	-4.4	1.8	-3.2
CCOC(=O)c1c(N2C(=O)Nc3cc(Cl)c(Cl)cc3N2O)sc2c1CCCCC2	6.1	52.7*	30.0	7.6	4.4	-2.1
CN(CC(=O)Nc1ncn[nH]1)S(=O)(=O)c1ccc(Br)cc1	7.6	-1.6	1.6	-19.9	-3.6	-4.4
O=C(Nc1ccc([N+](=O)[O-])cc1)Nc1ccc(N2CCOCC2)c2nonc12	-5.5	68.8*	62.2*	5.8	19.9	22.7
CN(C)CC(C)(C)CNS(=O)(=O)c1ccc(OC(F)(F)F)cc1	0.6	3.5	8.2	0.7	46.6*	34.9
COc1cc(NC(=O)c2ccc(-c3cccc(F)c3)o2)ccc1NC(=O)c1ccccc1Cl	5.5	-9.4	23.4	4.0	1.4	10.7
O=C1CCC(C(=O)NCc2ccc3c(c2)OCO3)N1 (configuration not stated)	6.5	-12.9	6.4	10.2	2.8	-13.6
O=C(COC(=O)c1ccc[nH]c1=O)Nc1ccc(S(=O)(=O)N2CCCC2)cc1	5.3	56.2*	18.5	10.4	2.5	-0.9
COc1ccccc1Cn1c(-c2ccco2)nc2nc3ccccc3nc21	-32.1	-20.1	-85.3	1.2	0.9	-42.5
CCCCC(=O)Nc1cccc(-c2ccc3nncn3n2)c1	-4.3	-16.0	-11.7	-25.4	-18.4	10.0
O=C(N/N=C/c1cn(-c2ccccc2)nc1-c1ccc(F)cc1)c1ccc(Br)o1	-10.4	12.8	-71.4	52.7*	12.5	13.7
C/C(=N\NC(=O)c1cc2ccccc2cc1O)c1ccccn1	73.9*	-57.6	10.0	24.0	?	97.3*
CCOC(=O)/C(=C/c1ccc(OC(F)F)cc1)C1=Nn2c(nnc2-c2ccc(Cl)cc2)SC1	94.9*	90.7*	106.3*	106.5*	16.2	94.6*
O=C1C=C(Nc2ccccc2)C(=O)c2ccccc21	49.4	-48.8	-188.8	16.8	-22.6	-67.4
Cc1ccc(S(=O)(=O)N2CCOCC2)cc1N/N=C(\C#N)c1nc2ccccc2[nH]1	-6.7	-13.4	-0.7	-31.7	4.8	-18.0
c1ccc2nc(-c3ccncc3)ccc2c1	-24.5	-21.2	-182.2	-16.9	0.8	-47.0
NNC(=O)CN1CCCc2ccccc21	-30.4	71.1*	-84.2	69.3*	-27.9	-43.2
CCN1CCN(C(=O)CSc2nc(N)cc(N)n2)CC1	8.5	-7.2	-7.1	-7.3	-16.4	2.3
c1ccc2c(c1)OCC(c1csc3ncnc(N4CCCCC4)c13)O2 (configuration not stated)	7.4	33.0	15.7	50.5*	9.4	-6.2
CCCN1CCC(=O)N([C@H](CSc2ccccc2)CC(C)C)CC1	-84.3	12.9	-249.5	7.4	-26.3	-76.4
SMILES	MITF TRPM1 inh	TROY signal inh	Peg3 prom inh	TWEAK-Fn14 inh	LMP1 NFkB inh	Shn3 3UTR inh
CN(C)S(=O)(=O)c1cccn1-c1ncc(C(F)(F)F)cc1Cl	11.4	-22.7	-8.0	3.3	56.4*	6.3
Cc1[nH]c2ccccc2c1C(=O)CSc1nc2ncc(Cl)cc2[nH]1	12.7	-20.0	114.6*	-1.8	-18.4	36.2
COc1ccc(C(=O)OCC(=O)Nc2cccc(S(=O)(=O)N3CCCCCC3)c2)cc1[N+](=O)[O-]	-4.6	28.3	4.9	0.7	-2.4	-2.2
CC[C@H]1OC(=O)[C@H](C)[C@@H](O[C@H]2C[C@@](C)(OC)[C@@H](O)[C@H](C)O2)[C@H](C)[C@@H](O[C@@H]2O[C@H](C)C[C@H](N(C)C)[C@H]2O)[C@](C)(O)C[C@@H](C)C(=NOCOCCOC)[C@H](C)[C@@H](O)[C@]1(C)O	6.1	-0.2	4.0	-5.9	53.7*	4.2
O=C(Nc1ccccc1)Nc1ncc([N+](=O)[O-])s1	-4.5	46.5	-142.5	80.7*	-10.3	19.5
O=c1cc(-c2ccccc2)[nH]n1-c1ccccc1	4.1	52.8*	12.5	1.4	0.4	-2.1
CCOC(=O)C(C(=O)OCC)C(C[N+](=O)[O-])c1ccccc1 (configuration not stated)	-1.2	1.5	18.7	-9.2	-3.6	-8.9
Cc1cc(SCC(=O)OC/C(O)=C(\C#N)c2nc3ccccc3[nH]2)c(C)cc1Br	32.1	12.9	51.0*	6.0	-2.1	-1.9
COc1cccc(NC(=O)c2ccccc2)c1	-99.0	-57.9	-275.9	-20.7	-5.5	1.7
O=c1c2ccccc2oc2cc(Br)ccc12	-25.0	-53.1	-139.9	-18.1	0.6	-26.6
O=[N+]([O-])c1cc(-c2csc(NCCc3nc4cc(Cl)c(N5CCCCC5)cc4n3CCCO)n2)ccc1Cl	-11.3	3.7	-4.0	-10.8	-25.2	-6.3
O=C(COC(=O)COc1ccccc1[N+](=O)[O-])NC1CCCCC1	10.3	23.9	-6.6	2.9	-4.1	-16.0
O=C(NCCN1C(=O)S/C(=C\c2ccc(Cl)c(Cl)c2)C1=O)c1cnccn1	-3.0	11.7	23.4	7.2	1.4	15.8
O=[N+]([O-])c1ccc(Sc2cc[n+]([O-])c3ccccc23)c([N+](=O)[O-])c1	90.4*	2.7	6.7	77.1*	-13.4	-9.9
O=C1N(c2ccccc2C(F)(F)F)OC1(Cc1ccccc1)c1ccccc1 (configuration not stated)	14.3	4.1	57.8*	13.2	9.5	-12.0
CCn1nc(C)cc1-c1nnc(SCC(=O)Nc2ccccc2)n1CCCOC	1.8	-3.5	10.6	6.9	1.5	7.3
O=C(NCCNCC(O)COc1ccc(O)cc1)N1CCOCC1 (configuration not stated)	-10.1	11.9	-7.0	5.9	0.0	7.3
COc1ccccc1NC(=O)COC(=O)c1ccc(S(=O)(=O)N2CCCCCC2)cc1	0.6	-12.9	10.2	4.5	-0.1	-16.1
